Screening results as filed in PubChem BioAssay.
HP1b binding inh = HP1-beta chromodomain-methylated histone interaction inhibition | P83916 | AlphaScreen HP1-beta / biotin-H3K9me3 peptide binding | Potency, µM (titrated, usually from 114 µM), inactives show at the top dose activity change, negative = inhibition, actives largely listed as inhibitors | 390,000 tested, 0.56% active | AID 540317; also: nearly all actives have a fitted effect of over 70% in size
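Compound inhibition of the preformed complex between 50 nM HP1-beta and 50 nM biotinylated H3K9me3 peptide was read by AlphaScreen. Buffer was PBS pH 7.4 with 0.01% Tween-20. Incubations ran 30 min at room temperature, with 10 ug/mL donor/acceptor beads.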
G9a block = G9a (human) methyltransferase inhibition; Q96KQ7; G9a H3K9 monomethylation, AlphaScreen, 2 h; Potency, µM (highest dose often 102 µM), for the others: at the top dose activity, negative = inhibition, hits mostly inhibitors; 350,000 tested, 8.8% active; AID 504332; also: % is scaled to controls: 0 for no effect and ±100 for the full control effect; nearly all actives have a fitted effect of over 75% in size
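AlphaScreen read-out: biotin-H3K9 peptide (500 nM) methylation by 20 nM enzyme with 20 uM SAM, 2 h at room temperature after 15 min compound preincubation; anti-monomethyl H3K9 antibody plus donor/acceptor beads, 10 min dark.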
JMJD2A Tudor inh = blocks the human JMJD2A Tudor domain. 390,000 tested, 4.4% active. O75164. Potency, µM (top dose mostly 114 µM), for the others: at the highest dose activity change, negative = inhibition, usual class: inhibitors. AlphaScreen JMJD2A-Tudor / H3K4me3 peptide binding; also: % is scaled to controls: 0 for no effect and ±100 for the full control effect; nearly all actives have a fitted effect of over 50% in size
Target sequence (O75164 whole entry, looked up, the tested form may be a part): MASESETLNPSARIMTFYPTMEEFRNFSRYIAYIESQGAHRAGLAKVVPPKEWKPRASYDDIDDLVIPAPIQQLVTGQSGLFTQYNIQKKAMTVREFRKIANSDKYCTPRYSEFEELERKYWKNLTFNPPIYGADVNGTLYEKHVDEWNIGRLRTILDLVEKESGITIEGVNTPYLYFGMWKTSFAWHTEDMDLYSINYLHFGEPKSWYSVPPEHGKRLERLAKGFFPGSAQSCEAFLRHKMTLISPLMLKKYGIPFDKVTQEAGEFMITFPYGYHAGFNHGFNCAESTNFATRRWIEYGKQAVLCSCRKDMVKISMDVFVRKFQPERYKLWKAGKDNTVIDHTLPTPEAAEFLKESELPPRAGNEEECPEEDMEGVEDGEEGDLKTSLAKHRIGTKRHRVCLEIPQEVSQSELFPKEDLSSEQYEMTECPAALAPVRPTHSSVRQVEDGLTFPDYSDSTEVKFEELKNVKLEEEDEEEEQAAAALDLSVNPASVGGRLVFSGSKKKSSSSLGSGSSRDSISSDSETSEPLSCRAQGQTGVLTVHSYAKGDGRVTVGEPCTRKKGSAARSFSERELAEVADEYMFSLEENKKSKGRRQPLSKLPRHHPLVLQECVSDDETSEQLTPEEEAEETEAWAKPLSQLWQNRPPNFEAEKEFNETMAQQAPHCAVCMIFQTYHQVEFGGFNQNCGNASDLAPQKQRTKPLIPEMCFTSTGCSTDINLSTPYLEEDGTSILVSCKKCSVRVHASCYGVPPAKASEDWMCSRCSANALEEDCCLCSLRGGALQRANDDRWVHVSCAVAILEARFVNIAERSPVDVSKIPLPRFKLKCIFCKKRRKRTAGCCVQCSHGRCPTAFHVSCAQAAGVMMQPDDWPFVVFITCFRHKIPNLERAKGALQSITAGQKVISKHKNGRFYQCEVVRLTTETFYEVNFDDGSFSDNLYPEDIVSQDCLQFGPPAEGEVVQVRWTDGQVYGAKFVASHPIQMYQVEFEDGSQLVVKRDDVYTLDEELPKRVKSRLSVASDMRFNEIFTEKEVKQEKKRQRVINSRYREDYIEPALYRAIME
Sfp inh = blocks B. subtilis Sfp PPTase activity. Q9F4F7. Biochemical Sfp PPTase activity, qHTS. Potency, µM, inactives show largest response in the series, negative = inhibition, usual class: inhibitors. 310,000 tested, 3.5% active. AID 1490;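 also: the enzyme is Sfp with the accession as filed and its product quenches rhodamine fluorescence; 0% = enzyme reaction without inhibitor and -100% = no enzyme wells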
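Reaction rates are the 30-min fluorescence difference (ex 525, em 598 nm) in wells containing 15 nM Sfp, 5 uM rhodamine-CoA and 12.5 uM BHQ-2-YbbR at pH 7.6 with 10 mM MgCl2.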
BAZ2B inh = blocks human BAZ2B; 360,000 tested, 4.4% active; AID 504333; AlphaScreen BAZ2B-H3K14Ac peptide displacement; Potency, µM (highest dose often 114 µM), without a hit: at the highest dose activity change, negative = inhibition, actives largely listed as inhibitors; Q9UIF8; also: % is scaled to controls: 0 for no effect and ±100 for the full control effect; nearly all actives have a fitted effect of over 60% in size
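AlphaScreen luminescence quantifies BAZ2B engagement of H3K14Ac peptide; the protein and biotinylated peptide are both at 50 nM final, buffer PBS pH 7.4 with 0.01% Tween-20, all steps at room temperature.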
* = called active by the depositor; u = inconclusive; x = no result shown; [ ] = remark or other dose. Rows were chosen to be rich in hits. Some 12% of all compounds tested hit in one or more screens of this group. Calls follow the shape of the dose curve; as a rule, active = well fitted curve in the direction sought with a large enough effect; inconclusive = small, poorly fitted or top-dose-only effect, or another doubt; inactive = no such curve, though single readings can be large; an effect the other way counts as inactive or inconclusive. Potency is read from the fitted curve at half-maximal effect.

SMILES	HP1b binding inh	G9a block	JMJD2A Tudor inh	Sfp inh	BAZ2B inh
O=C(CC(c1cccs1)S(=O)(=O)c1ccccc1)c1ccc(F)cc1 (configuration not stated)	29.6%	8.91µM*	9.3%	-1.7%	-24.2%
CC(C)(C)c1ccc(C(=O)/C(C#N)=C/c2cccs2)cc1	u	u	u	11.3%	50.1µM*
CCOC(=O)c1cnc2c(C(=O)OCC)cnn2c1N	-7.0%	x	-6.1%	-4.0%	0.5%
COc1ccc(C2Nc3ccccc3C(=O)N2Cc2ccccc2)cc1OCc1ccc(NC(C)=O)cc1 (configuration not stated)	x	x	-25.2%	x	x
CCCCC(=O)NNC(=S)NC(=O)c1ccc(C)cc1	13.7%	11.2µM*	-13.3%	u	5.6%
Cc1cc2c(s1)c1cnn(Cc3cccc([N+](=O)[O-])c3)c(=O)c1n2C	x	x	-15.1%	x	x
O=C(Cn1cc(COc2ccccc2C(F)(F)F)nn1)c1ccc(O)cc1	21.1%	x	44.7µM*	x	x
O=S(=O)(Nc1c(Br)cc(Br)c2cccnc12)C1CCCCC1	37.6%	x	12.3%	x	x
COc1ccc(N2CCN(Cc3nc4c(c(=O)[nH]c(=O)n4C)n3Cc3ccccc3F)CC2)cc1	39.4%	-11.4%[59 µM]	-7.9%	x	-24.1%
N#Cc1ccc(C(=O)NC(=S)N2CCN(C=O)CC2)cc1	14.4%[57 µM]	x	-9.7%	x	x
CN(C)c1cccc2c1C(=O)c1ccccc1C2=O	28.2µM*	11.2µM*	44.7µM*	-9.9%	8.91µM*
COC(=O)c1c(NC(=O)COc2cccc(C(F)(F)F)c2)sc2c1CCCC2	0.3%	8.91µM*	-4.6%	x	1.1%
COC(=O)NC(c1ccc(Cl)cc1)C(C(C)=O)C(=O)OC (configuration not stated)	x	x	x	10.6%	x
N#CCSc1ccccc1NC(=O)COC(=O)Cc1c[nH]c2ccccc12	26.6%	-9.1%[59 µM]	-5.9%	x	u
Cc1cccc(C)c1Nc1oc(-c2ccccc2)nc1-c1cccc2ccccc12	x	x	x	-0.9%	x
COc1ccc(CNC(=O)C[C@H]2C[C@H](C(=O)N3CCCCC3)[C@@]3(C)c4[nH]c5ccc(Cl)cc5c4CCN3C2=O)cc1OC	-7.5%	x	56.2µM*	x	x
C=CCN1CCN(C(=O)c2ccc(-c3ccccc3)cc2)CC1	11.8%	x	-24.9%	-2.3%	-11.0%
Fc1ccc([C@@H]2Nc3ccccc3[C@@H]3C=CC[C@@H]32)cc1	15.8%	2.24µM*	u	x	-34.8%
O=C(N[C@@H](Cc1ccccc1)C(=O)OCc1ccccc1)c1nc[nH]c1C(=O)N1CCNCC1	3.1%	x	50.1µM*	x	x
O=C(c1cc2c(s1)CCC2)N1C(=O)c2ccccc2S1(=O)=O	21.4%	39.8µM*	u	-0.8%	50.1µM*
Fc1ccc(Nc2c(-c3c[nH]c4ccccc34)nc3ccccn23)cc1	u	u	35.5µM*	x	u
CCOc1ccc(/C=N/Nc2ccccc2)cc1	27.8%	25.1µM*	-29.6%	-5.4%	-26.9%
COc1ccc(S(=O)(=O)N2CCC(N3CCCC3)CC2)cc1	-3.9%	8.91µM*	25.1µM*	-26.0%	56.2µM*
COc1ccc(OCC(=O)NC2CCCCCCC2)cc1	41.1%	3.9%	-1.4%	16.8%	3.0%
C/C(=N/NC(=O)CSc1nc2ccccc2n1C)c1ccco1	35.1%	x	-19.9%	16.8%	-10.4%
SMILES	HP1b binding inh	G9a block	JMJD2A Tudor inh	Sfp inh	BAZ2B inh
Cc1ccc(S(=O)(=O)N2CCCCC2C(=O)Nc2ccc(N(C)C)cc2)cc1 (configuration not stated)	u	x	50.1µM*	x	x
COCCNC(=S)N(c1ccccc1)C(C)C	30.2%	-43.4%	6.7%	-11.5%	-33.7%
O=C(O)Cc1cccc(OCCCN(Cc2cccc(C(F)(F)F)c2Cl)CC(c2ccccc2)c2ccccc2)c1	x	17.8µM*	x	44.7µM*	x
CCC(C)(C)C1CCC2(CC1)NC(=O)N(CC(=O)NCCc1c[nH]c3ccccc13)C2=O (configuration not stated)	20.2%	24.1%[12.7 µM]	-2.9%	x	-2.9%
CCC(C)[C@H](NC(=O)[C@@H]1Cc2c([nH]c3ccccc23)C2c3ccccc3C(=O)N21)C(=O)N1CCC[C@@H]1C(=O)O (some centres not stated)	19.7%	x	-9.5%	-15.7%	-6.2%
COc1cc(CN2CCCCCC2)cc(Br)c1O	u	u	22.4µM*	7.3%	70.8µM*
CCCC(CCC)=NNc1ccc(S(=O)(=O)Nc2ccccc2OC)cc1[N+](=O)[O-]	28.2µM*	u	14.1µM*	-2.5%	10µM*
O=c1[nH]c(-c2ccc(Cl)cc2)cs1	-13.4%	-8.8%	-18.9%	3.5%	x
O=C(NCCCn1ccnc1)c1cccc(Br)c1	-2.2%	22.2%	-19.6%	5.6%	-1.1%
O=c1ccc(=O)n(CCc2ccccn2)[nH]1	30.6%	x	-9.7%	x	x
N#Cc1nc(-c2cccs2)oc1N1CCN(c2ccccc2)CC1	-20.2%	8.91µM*	u	15.4%	u
O=C(NN=Cc1ccc(N2CCOCC2)s1)c1ccc([N+](=O)[O-])cc1	36.6%	x	-16.1%	x	x
Cc1noc(C)c1CSCC(=O)Nc1nc2c(F)cc(F)cc2s1	-18.2%	u	44.7µM*	x	50.1µM*
Cc1ccc(-n2nc(C)c3c(C(F)(F)F)cc(-c4cccnc4)nc32)cc1Cl	44.7%	7.4%[59 µM]	8.2%	x	2.6%
C=C(C)C(=O)NNc1ccccc1	28.4%	11.2µM*	-4.9%	-10.9%	-4.9%
Cc1c2cnn(CC(=O)Nc3c(F)c(F)cc(F)c3F)c(=O)c2c(C)n1Cc1ccccc1F	-15.9%	u	u	-9.6%	56.2µM*
CCC1(CC)C(=O)NC(=O)NC1=S	8.4%	x	50.1µM*	x	x
Cc1cccc(C(=O)OC(C)C(=O)NCC2CCCCC2)c1O (configuration not stated)	43.1%	5.3%[2.33 µM]	u	x	7.6%
C#CCOCCOCCOCCNc1nc(N2CCN(C(=O)[C@H](C)n3cc(CCCN=C(N)N)nn3)CC2)nc(N2CCN(C(=O)[C@H](CCCCN)n3cc(CCCC)nn3)CC2)n1	x	4.47µM*	x	3.8%	u
COc1ccc(C)cc1Nc1nc(-c2c[nH]c3ccccc23)cs1	-23.6%[57 µM]	3.16µM*	u	28.2µM*	50.1µM*
CCc1nn(CC(=O)NCCC(C)C)c(=O)c2cc3occc3n12	-5.7%	1.9%[59 µM]	-17.8%	x	-0.6%
